Reference: PubChem BioAssay (NCATS)
Results filed as inconclusive are left out. Activity calls are given as the source filed them. Calls come from the whole dose curve; as a rule, active = well fitted inhibition curve with a large enough effect; inconclusive = small, poorly fitted or top-dose-only effect; inactive = flat fitted curve, though single readings scatter.

Assays:
[1] = qHTS profiling for inhibitors of Plasmodium falciparum proliferation (AID 504749);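 note: 0% = DMSO vehicle and full inhibition = artemisinin control; nearly all actives have a fitted effect of over 60% in size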; settings: P. falciparum in erythrocytes, SYBR Green DNA, 72 h
Method in brief: (§1)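 P. falciparum-infected erythrocytes (0.3% parasitemia, 2.5% hematocrit final) were exposed to compounds for 72 h at 37 C in 5% CO2, then lysed with SYBR Green buffer overnight at room temperature; parasite DNA fluorescence was normalized to artemisinin and DMSO controls.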

3D7 = experiment: as above; settings: P. falciparum in erythrocytes, SYBR Green DNA, 72 h; series mostly up to 28.7 µM
Method in brief: as §1

7G8 = experiment: as above; settings: P. falciparum in erythrocytes, SYBR Green DNA, 72 h; series mostly up to 28.7 µM
Method in brief: as §1

AA1029 = experiment: as above; settings: P. falciparum in erythrocytes, SYBR Green DNA, 72 h; series mostly up to 28.7 µM
Method in brief: as §1

AS120 = experiment: as above; settings: P. falciparum in erythrocytes, SYBR Green DNA, 72 h; series mostly up to 28.7 µM
Method in brief: as §1

ATS189 = experiment: as above; settings: P. falciparum in erythrocytes, SYBR Green DNA, 72 h; series mostly up to 28.7 µM
Method in brief: as §1

ATS95 = experiment: as above; settings: P. falciparum in erythrocytes, SYBR Green DNA, 72 h; series mostly up to 28.7 µM
Method in brief: as §1

C2A = experiment: as above; settings: P. falciparum in erythrocytes, SYBR Green DNA, 72 h; series mostly up to 28.7 µM
Method in brief: as §1

CP185 = experiment: as above; settings: P. falciparum in erythrocytes, SYBR Green DNA, 72 h; series mostly up to 28.7 µM
Method in brief: as §1

CP191 = experiment: as above; settings: P. falciparum in erythrocytes, SYBR Green DNA, 72 h; series mostly up to 28.7 µM
Method in brief: as §1

CP192 = experiment: as above; settings: P. falciparum in erythrocytes, SYBR Green DNA, 72 h; series mostly up to 28.7 µM
Method in brief: as §1

CP194 = experiment: as above; settings: P. falciparum in erythrocytes, SYBR Green DNA, 72 h; series mostly up to 28.7 µM
Method in brief: as §1

CP201 = experiment: as above; settings: P. falciparum in erythrocytes, SYBR Green DNA, 72 h; series mostly up to 28.7 µM
Method in brief: as §1

[2] = at 28.7 µM (top of the series), parasite line A
[3] = at 28.7 µM (top of the series), parasite line B
[4] = at 12.8 µM (top of the series), parasite line A
[5] = at 12.8 µM (top of the series), parasite line B

CC(C)C[C@@H](N)C(=O)O
inactive: activity, negative = inhibition [1, 2] 7.68% | activity, negative = inhibition [1, 3] 22.5% | Potency (3D7) | Potency (7G8) | Potency (AA1029) | Potency (AS120) | Potency (ATS189) | Potency (ATS95) | Potency (C2A) | Potency (CP185) | outcome (CP191) | outcome (CP192) | outcome (CP194) | outcome (CP201)

O=c1[nH]cnc2nc[nH]c12
inactive: activity, negative = inhibition [1, 2] -7.68% | activity, negative = inhibition [1, 3] 15.5% | Potency (3D7) | Potency (7G8) | Potency (AA1029) | Potency (AS120) | Potency (ATS189) | Potency (ATS95) | Potency (C2A) | Potency (CP185) | outcome (CP191) | outcome (CP192) | outcome (CP194) | outcome (CP201)

COc1ccccc1Oc1c(NS(=O)(=O)c2ccc(C(C)(C)C)cc2)nc(-c2ncccn2)nc1OCCO
inactive: activity, negative = inhibition [1, 2] -4.92% | activity, negative = inhibition [1, 3] -14.6% | Potency (3D7) | Potency (7G8) | Potency (AA1029) | Potency (AS120) | Potency (ATS189) | Potency (ATS95) | Potency (C2A) | Potency (CP185) | outcome (CP191) | outcome (CP192) | outcome (CP194) | outcome (CP201)

CCCCCC(N)=O
inactive: activity, negative = inhibition [1, 2] 6.64% | activity, negative = inhibition [1, 3] 8.74% | Potency (3D7) | Potency (7G8) | Potency (AA1029) | Potency (AS120) | Potency (ATS189) | Potency (ATS95) | Potency (C2A) | Potency (CP185) | outcome (CP191) | outcome (CP192) | outcome (CP194) | outcome (CP201)

CCOC(=O)c1cccnc1
inactive: activity, negative = inhibition [1, 2] 7.9% | activity, negative = inhibition [1, 3] 13.9% | Potency (3D7) | Potency (7G8) | Potency (AA1029) | Potency (AS120) | Potency (ATS189) | Potency (ATS95) | Potency (C2A) | Potency (CP185) | outcome (CP191) | outcome (CP192) | outcome (CP194) | outcome (CP201)

O=C(O)COC(=O)Cc1ccccc1Nc1c(Cl)cccc1Cl
inactive: activity, negative = inhibition [1, 4] -3.73% | activity, negative = inhibition [1, 5] 2.28% | Potency (3D7) | Potency (7G8) | Potency (AA1029) | Potency (AS120) | Potency (ATS189) | Potency (ATS95) | Potency (C2A) | Potency (CP185) | outcome (CP191) | outcome (CP192) | outcome (CP194) | outcome (CP201)

FC(F)(F)C(Cl)Br (stereo not given)
inactive: activity, negative = inhibition [1, 2] 6.28% | activity, negative = inhibition [1, 3] 10.7% | Potency (3D7) | Potency (7G8) | Potency (AA1029) | Potency (AS120) | Potency (ATS189) | Potency (ATS95) | Potency (C2A) | Potency (CP185) | outcome (CP191) | outcome (CP192) | outcome (CP201)

CC1CCc2cc(F)cc3c(=O)c(C(=O)O)cn1c23 (stereo not given)
inactive: activity, negative = inhibition [1, 2] -7.54% | activity, negative = inhibition [1, 3] 6.45% | Potency (3D7) | Potency (7G8) | Potency (AA1029) | Potency (AS120) | Potency (ATS189) | Potency (ATS95) | Potency (C2A) | Potency (CP185) | outcome (CP191) | outcome (CP192) | outcome (CP194) | outcome (CP201)

CC(=O)Nc1ccc(C(=O)O)cc1
inactive: activity, negative = inhibition [1, 2] 7.84% | activity, negative = inhibition [1, 3] 3.26% | Potency (3D7) | Potency (7G8) | Potency (AA1029) | Potency (AS120) | Potency (ATS189) | Potency (ATS95) | Potency (C2A) | Potency (CP185) | outcome (CP191) | outcome (CP192) | outcome (CP194) | outcome (CP201)

CC(=O)Nc1ccccc1
inactive: activity, negative = inhibition [1, 2] 1.91% | activity, negative = inhibition [1, 3] -0.613% | Potency (3D7) | Potency (7G8) | Potency (AA1029) | Potency (AS120) | Potency (ATS189) | Potency (C2A) | Potency (CP185) | outcome (CP191) | outcome (CP192) | outcome (CP194) | outcome (CP201)

CNc1c2c(nn1C)CCCC2
inactive: activity, negative = inhibition [1, 2] 6.6% | activity, negative = inhibition [1, 3] 23% | Potency (3D7) | Potency (7G8) | Potency (AA1029) | Potency (AS120) | Potency (ATS189) | Potency (ATS95) | Potency (C2A) | Potency (CP185) | outcome (CP191) | outcome (CP192) | outcome (CP194) | outcome (CP201)

CN/C(=C\[N+](=O)[O-])NCCSCc1csc(CN(C)C)n1
inactive: activity, negative = inhibition [1, 4] 4.23% | activity, negative = inhibition [1, 5] 7.76% | Potency (3D7) | Potency (7G8) | Potency (AA1029) | Potency (AS120) | Potency (ATS189) | Potency (ATS95) | Potency (C2A) | Potency (CP185) | outcome (CP191) | outcome (CP192) | outcome (CP194) | outcome (CP201)

CC(C(=O)O)c1ccc2c(c1)Cc1cccnc1O2 (stereo not given)
inactive: activity, negative = inhibition [1, 2] 5.68% | activity, negative = inhibition [1, 3] -1.86% | Potency (3D7) | Potency (7G8) | Potency (AA1029) | Potency (AS120) | Potency (ATS189) | Potency (ATS95) | Potency (C2A) | Potency (CP185) | outcome (CP191) | outcome (CP192) | outcome (CP194) | outcome (CP201)
